About 410 targets per protein were measured; listed, in parts, are those with the strongest signals and a random draw of the rest.
How the values were obtained:
Experiment in all cases: glycan array binding signal (z-score within array); higher = stronger binding
Conditions in all cases: glycan notation: IUPAC condensed, linker removed
Fuc(a1-2)Gal(b1-3)GalNAc = molecular target: Fuc(a1-2)Gal(b1-3)GalNAc
Outline: (§1)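 The binding signal is a Z-score computed within each array. Data were drawn from 3228 arrays in the Consortium for Functional Glycomics database, restricted to those with a known protein sequence. Scores were averaged over arrays of the same protein sequence at different concentrations or buffers, and over linkers, and negative values can be taken as non-binding.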

[1] = molecular target: Fuc(a1-2)Gal(b1-3)GalNAc(b1-4)[Neu5Ac(a2-3)]Gal(b1-4)Glc
Outline: as §1

[2] = molecular target: Fuc(a1-2)Gal(b1-3)GlcNAc(b1-3)[Gal(b1-4)GlcNAc(b1-6)]Gal(b1-4)Glc
Outline: as §1

[3] = molecular target: Fuc(a1-2)Gal(b1-4)[Fuc(a1-3)]GlcNAc(b1-3)Gal(b1-4)[Fuc(a1-3)]GlcNAc
Outline: as §1

[4] = molecular target: Fuc(a1-2)[Gal(a1-3)]Gal(b1-4)Glc
Outline: as §1

[5] = molecular target: Fuc(a1-2)[GalNAc(a1-3)]Gal(b1-4)GlcNAc(b1-2)Man(a1-3)[Fuc(a1-2)[GalNAc(a1-3)]Gal(b1-4)GlcNAc(b1-2)Man(a1-6)]Man(b1-4)GlcNAc(b1-4)[Fuc(a1-6)]GlcNAc
Outline: as §1

[6] = molecular target: Fuc(a1-2)[GalNAc(a1-3)]Gal(b1-4)GlcNAc(b1-3)GalNAc
Outline: as §1

[7] = molecular target: Fuc(a1-3)[Gal(b1-4)]Glc6S
Outline: as §1

[8] = molecular target: Fuc(a1-3)[Gal3S(b1-4)]Glc
Outline: as §1

Gal(a1-3)Gal = molecular target: Gal(a1-3)Gal
Outline: as §1

[9] = molecular target: Gal(a1-3)[Gal(a1-4)]Gal(b1-4)GlcNAc
Outline: as §1

[10] = molecular target: Gal(b1-3)GlcNAc(b1-3)Gal(b1-3)GlcNAc
Outline: as §1

[11] = molecular target: Gal(b1-3)GlcNAc(b1-3)Gal(b1-4)GlcNAc(b1-2)Man(a1-3)[Gal(b1-3)GlcNAc(b1-3)Gal(b1-4)GlcNAc(b1-2)Man(a1-6)]Man(b1-4)GlcNAc(b1-4)GlcNAc
Outline: as §1

[12] = molecular target: Gal(b1-3)GlcNAc(b1-3)Gal(b1-4)GlcNAc(b1-3)Gal(b1-4)GlcNAc(b1-2)[Gal(b1-3)GlcNAc(b1-3)Gal(b1-4)GlcNAc(b1-3)Gal(b1-4)GlcNAc(b1-6)]Man(a1-6)[Gal(b1-3)GlcNAc(b1-3)Gal(b1-4)GlcNAc(b1-3)Gal(b1-4)GlcNAc(b1-2)Man(a1-3)]Man(b1-4)GlcNAc(b1-4)[Fuc(a1-6)]GlcNAc
Outline: as §1

[13] = molecular target: Gal(b1-3)[Neu5Ac(a2-6)]GalNAc
Outline: as §1

Gal(b1-4)GlcNAc(b1-2)Man = molecular target: Gal(b1-4)GlcNAc(b1-2)Man
Outline: as §1

[14] = molecular target: Gal(b1-4)GlcNAc(b1-2)Man(a1-6)Man(b1-4)GlcNAc(b1-4)GlcNAc
Outline: as §1

[15] = molecular target: Gal(b1-4)GlcNAc(b1-2)[Gal(b1-4)GlcNAc(b1-4)]Man(a1-3)[Gal(b1-4)GlcNAc(b1-2)[Gal(b1-4)GlcNAc(b1-6)]Man(a1-6)]Man(b1-4)GlcNAc(b1-4)GlcNAc
Outline: as §1

[16] = molecular target: Gal(b1-4)GlcNAc(b1-2)[Gal(b1-4)GlcNAc(b1-4)]Man(a1-3)[GlcNAc(b1-4)][Gal(b1-4)GlcNAc(b1-2)[Gal(b1-4)GlcNAc(b1-6)]Man(a1-6)]Man(b1-4)GlcNAc(b1-4)GlcNAc
Outline: as §1

[17] = molecular target: Gal(b1-4)GlcNAc(b1-3)Gal(b1-3)GalNAc
Outline: as §1

[18] = molecular target: Gal(b1-4)GlcNAc(b1-3)Gal(b1-4)GlcNAc(b1-2)Man(a1-3)[Gal(b1-4)GlcNAc(b1-3)Gal(b1-4)GlcNAc(b1-2)Man(a1-6)]Man(b1-4)GlcNAc(b1-4)GlcNAc
Outline: as §1

[19] = molecular target: Gal(b1-4)GlcNAc(b1-3)Gal(b1-4)GlcNAc(b1-2)Man(a1-3)[Gal(b1-4)GlcNAc(b1-3)Gal(b1-4)GlcNAc(b1-2)Man(a1-6)]Man(b1-4)GlcNAc(b1-4)[Fuc(a1-6)]GlcNAc
Outline: as §1

[20] = molecular target: Gal(b1-4)GlcNAc(b1-3)Gal(b1-4)GlcNAc(b1-3)Gal(b1-4)GlcNAc
Outline: as §1

[21] = molecular target: Gal(b1-4)GlcNAc(b1-3)Gal(b1-4)GlcNAc(b1-3)Gal(b1-4)GlcNAc(b1-2)[Gal(b1-4)GlcNAc(b1-3)Gal(b1-4)GlcNAc(b1-3)Gal(b1-4)GlcNAc(b1-6)]Man(a1-6)[Gal(b1-4)GlcNAc(b1-3)Gal(b1-4)GlcNAc(b1-3)Gal(b1-4)GlcNAc(b1-2)Man(a1-3)]Man(b1-4)GlcNAc(b1-4)[Fuc(a1-6)]GlcNAc
Outline: as §1

[22] = molecular target: Gal(b1-4)GlcNAc(b1-3)Gal(b1-4)GlcNAc(b1-3)Gal(b1-4)GlcNAc(b1-3)Gal(b1-4)GlcNAc(b1-2)Man(a1-3)[Gal(b1-4)GlcNAc(b1-3)Gal(b1-4)GlcNAc(b1-3)Gal(b1-4)GlcNAc(b1-3)Gal(b1-4)GlcNAc(b1-2)Man(a1-6)]Man(b1-4)GlcNAc(b1-4)GlcNAc
Outline: as §1

[23] = molecular target: Gal(b1-4)GlcNAc(b1-6)[Gal(b1-4)GlcNAc(b1-3)]GalNAc
Outline: as §1

[24] = molecular target: Gal3S(b1-4)[Fuc(a1-3)]Glc6S
Outline: as §1

[25] = molecular target: GlcNAc(a1-4)Gal(b1-3)GlcNAc
Outline: as §1

B1: Aap brpt (Staphylococcus epidermidis) (protein)
chain: VDGDPITSTEEIPFDKKREFDPNLAPGTEKVVQKGEPGTKTITTPTTKNPLTGEKVGEGEPTEKITKQPVDEIVHYGGEEIKTGHKDEFDPNAPKGSQTTQPGKPGVKNPDTGEVVTPPVDDVTKYGPVDGDPITSTEEIPFDKKREFDPNLAPGTEKVVQKGEPGTKTITTPTTKNPLTGEKVGEGEPTEKITKQPVDEIVHYGGEEIKPGHKDEFDPNAPKGSQEDVPGKPGVKNPDTGEVVTPPVDDVTKYGPVDGDSITSTEEIPFDKKREFDPNLAPGTEKVVQKGEPGTKTITTPTTKNPLTGEKVGEGEPTEKITKQPVDEIVHYGGEQIPQGHKDEFDPNAPVDSKTEVPGKPGVKNPDTGEVVTPPVDDVTKYGPVDGDSITSTEEIPFDKKREFDPNLAPGTEKVVQKGEPGTKTITTPTTKNPLTGEKVGEGKSTEKVTKQPVDEIVEYGPTK
glycan array binding signal (z-score) (Fuc(a1-2)Gal(b1-3)GalNAc): -1 | glycan array binding signal (z-score) [1]: -0.026 | glycan array binding signal (z-score) [2]: 0.337 | glycan array binding signal (z-score) [3]: -0.951 | glycan array binding signal (z-score) [4]: -0.658 | glycan array binding signal (z-score) [5]: 0.323 | glycan array binding signal (z-score) [6]: -2.27 | glycan array binding signal (z-score) [7]: 0.738 | glycan array binding signal (z-score) [8]: 0.077 | glycan array binding signal (z-score) (Gal(a1-3)Gal): 2.41 | glycan array binding signal (z-score) [9]: 0.93 | glycan array binding signal (z-score) [10]: -0.56 | glycan array binding signal (z-score) [11]: -0.969 | glycan array binding signal (z-score) [12]: -0.027 | glycan array binding signal (z-score) [13]: 0.106 | glycan array binding signal (z-score) (Gal(b1-4)GlcNAc(b1-2)Man): -0.301 | glycan array binding signal (z-score) [14]: -0.494 | glycan array binding signal (z-score) [15]: 0.481 | glycan array binding signal (z-score) [16]: -0.768 | glycan array binding signal (z-score) [17]: -0.487 | glycan array binding signal (z-score) [18]: 3.34 | glycan array binding signal (z-score) [19]: 0.377 | glycan array binding signal (z-score) [20]: 0.054 | glycan array binding signal (z-score) [21]: 2.44 | glycan array binding signal (z-score) [22]: -0.738 | glycan array binding signal (z-score) [23]: -0.18 | glycan array binding signal (z-score) [24]: 2.61 | glycan array binding signal (z-score) [25]: -0.124

Source: the supplement of paper PMC8728848
